Assay outcomes as filed in PubChem.
USP8 inh: human USP8 deubiquitinase inhibition | inhibition, % at 20 µM | 4.2% of 47,000 active | purified USP8, Ub-rhodamine cleavage fluorescence, 30 min
UCHL1 inh: inhibitors of human UCHL1 deubiquitinase; purified UCHL1, Ub-rhodamine cleavage fluorescence; inhibition, % at 20 µM; P09936; 0.2% of 47,000 active
USP17 block: blocks human USP17 ubiquitin-rhodamine cleavage | 6.5% of 47,000 active | purified USP17, Ub-rhodamine cleavage fluorescence, 3 h | inhibition, % at 50 µM | A8MUK1
USP30 block: inhibitors of human USP30 deubiquitinase. purified USP30, Ub-rhodamine cleavage fluorescence. inhibition, % at 25 µM. 5.3% of 47,000 active. AID 1645860
USP10 block: inhibitors of human USP10 deubiquitinase; AID 1645856; inhibition, % at 20 µM; 1.1% of 47,000 active; purified USP10, Ub-rhodamine fluorescence, 60 min
Target sequence (Q14694 whole entry, looked up): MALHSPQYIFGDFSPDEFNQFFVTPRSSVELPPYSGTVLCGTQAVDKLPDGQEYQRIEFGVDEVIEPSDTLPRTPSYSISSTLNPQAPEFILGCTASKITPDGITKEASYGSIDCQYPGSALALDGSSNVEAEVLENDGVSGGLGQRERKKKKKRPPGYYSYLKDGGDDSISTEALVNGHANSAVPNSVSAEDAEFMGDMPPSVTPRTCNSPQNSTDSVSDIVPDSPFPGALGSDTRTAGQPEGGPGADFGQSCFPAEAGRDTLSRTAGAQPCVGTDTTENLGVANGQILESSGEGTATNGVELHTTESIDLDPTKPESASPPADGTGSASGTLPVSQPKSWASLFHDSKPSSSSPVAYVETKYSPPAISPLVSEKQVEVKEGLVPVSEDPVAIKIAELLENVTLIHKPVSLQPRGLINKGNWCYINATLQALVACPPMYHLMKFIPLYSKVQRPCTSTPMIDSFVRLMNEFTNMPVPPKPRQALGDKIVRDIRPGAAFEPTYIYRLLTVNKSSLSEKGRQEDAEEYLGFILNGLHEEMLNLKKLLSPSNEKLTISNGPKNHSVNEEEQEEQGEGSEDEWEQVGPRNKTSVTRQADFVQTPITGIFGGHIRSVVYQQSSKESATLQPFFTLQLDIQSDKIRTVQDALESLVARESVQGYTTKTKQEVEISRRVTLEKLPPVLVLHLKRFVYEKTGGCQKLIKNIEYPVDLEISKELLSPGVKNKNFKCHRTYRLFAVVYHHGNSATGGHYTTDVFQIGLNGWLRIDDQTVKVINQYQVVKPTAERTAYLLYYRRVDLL
USP7 block: inhibitors of human USP7 deubiquitinase; Q93009; purified USP7, Ub-rhodamine cleavage fluorescence; inhibition, % at 20 µM; 0.3% of 47,000 active; AID 1645854
Starred values were filed as active, the others as inactive; x = no result shown. A selection: hits, their analogues and other compounds. The true share with any hit is near 12%. Rule as the data show it: active = inhibition above about 30%; inactive = the rest.

SMILES | USP8 inh | UCHL1 inh | USP17 block | USP30 block | USP10 block | USP7 block
Cc1cc(C)nc(NC(=O)c2csnn2)c1 | -3 | -2 | -2 | 0 | 2 | -5
COc1cccc(CNc2ccc(-c3nc(-c4ccccc4)no3)nn2)c1 | 76* | 3 | 24 | -107 | 12 | 24
Cc1cc(C)nc(-n2nc(C)cc2NC(=O)c2cccc(Cl)c2)n1 | -14 | -1 | 4 | -59 | 0 | 1
CC(C)C1Cc2c(sc3nc(SCC(=O)Nc4cccc5ccccc45)nc(N)c23)CO1 (centres undefined) | -4 | 2 | 52* | -44 | 0 | 2
O=C(Nc1ccc2nc(NS(=O)(=O)c3ccccc3)sc2c1)C1CCCCC1 | 2 | 1 | 7 | 3 | 19 | 8
CC(=O)NC(Cc1ccccc1)C(=O)OCC(=O)c1ccc(-c2ccccc2)cc1 (centres undefined) | 10 | 0 | 8 | 16 | 8 | 1
COc1ccc(OC)c(-c2cn3ccn(-c4ccc5c(c4)CCC5)c(=O)c3n2)c1 | -1 | -2 | x | 51* | -12 | -23
Nc1ncnc2c1ncn2[C@@H]1O[C@H](CO)C[C@@H]1O | 17 | 16 | 50* | 29 | 28 | 30*
COc1ccc(-c2cc(C(=O)Nc3ccccc3F)on2)cc1 | 15 | 2 | 42* | 0 | 4 | 11
CCOC(=O)C1CCN(C(=O)c2ccc3c(c2)NC(=O)C(CS(=O)(=O)Cc2ccccc2Cl)N3)CC1 (centres undefined) | 49* | -3 | 0 | -231 | -12 | -14
O=C(COc1ccc(F)cc1)Nc1cc(F)c2nc(N3CCOCC3)ccc2c1 | 41* | -14 | 51* | -4 | -11 | -17
CCCCN1CCN(C(=O)c2snc(-c3ccccn3)c2N)CC1 | 0 | -1 | -13 | -20 | 0 | -1
COc1ccc(Cl)cc1C(=O)Nc1cc(C)cc(C)n1 | 11 | -2 | 46* | 9 | 6 | 0
O=C(CNc1nc(Nc2ccccc2)nc(Nc2ccccc2)n1)Nc1ccccc1F | 7 | 9 | 44* | 22 | 10 | 8
COc1ccc(Cn2nccc2NC(=O)C(C)Oc2ccc(C)c(C)c2)cc1 (centres undefined) | 5 | -1 | 63* | x | 1 | -8
Cc1sc2nc(C3CC3)n(C3CCN(C(=O)C4CCC4)CC3)c(=O)c2c1C | 6 | 7 | 16 | 39* | 11 | -1
Cc1ccc(S(=O)(=O)N2CCC(C(=O)OCC(=O)Nc3ccc4c(c3)CCC4)CC2)cc1C | 19 | 3 | 8 | 9 | 5 | 9
Cc1cnn(CC2CCCCN2C(=O)CCc2ccncc2)c1 (centres undefined) | -2 | 0 | 2 | 16 | 0 | 1
COCc1cc(C)nc2sc(-c3ccon3)c(NC(=O)c3ccccc3)c12 | -6 | -1 | 0 | -13 | -4 | -5
CCSc1ncc2c(=O)n(CC(=O)Nc3cccc(CC)c3)cnc2n1 | -19 | -6 | 3 | -37 | -6 | -12
CC(C)c1ccc(-c2noc(N3CCC(C(=O)N4CCOCC4)CC3)n2)cc1 | -5 | 1 | 1 | 12 | -5 | 2
O=C(C[C@@H]1CCN2C[C@@H]1CCCOc1ccccc1CN(C(=O)COc1ccccc1)CC2=O)N1CCOCC1 | -1 | 0 | 71* | 79* | -3 | -2
COc1cc2c(cc1OC)C(COc1ccc([N+](=O)[O-])cc1)N(C(=O)COc1ccccc1)CC2 (centres undefined) | -16 | 4 | 2 | 16 | 3 | -22
CC(C)N1CCc2c(sc(NC(=O)CSc3ccc(F)cc3)c2C(N)=O)C1 | -12 | -7 | -8 | -3 | -4 | -8
Cc1ccc(C(=O)COC(=O)C2CCCN2C(=O)C23CC4CC(CC(C4)C2)C3)cc1 (centres undefined) | 0 | 1 | -27 | -96 | 18 | 4
CCc1noc(-c2c(C)cc(C)n2CC(=O)Nc2cc(Cl)ccc2OC)n1 | 7 | 3 | 26 | 1 | -2 | 1
CC(=O)Nc1cccc(NC(=O)c2nc3ccccc3n(C)c2=O)c1 | -104 | 1 | 0 | 8 | 3 | 4
COc1ccc(Cl)cc1C(=O)NNC(=O)c1cc(-c2ccccc2)n[nH]1 | 85* | 0 | 11 | 5 | 40* | 15
